What was measured:
Assay in all cases: DAPPL (digital affinity profiling via proximity ligation, sequencing); 10 mM Tris-HCl pH 7.5, 50 mM NaCl, 1 mM DTT, 4% glycerol, room temperature, 30 min; GST-TFs on glutathione beads, 16-mer random dsDNA library, 0.1% formaldehyde crosslink after washing; high values mean tight binding
FEV = molecular target: T1, FEV (Homo sapiens, UniProt Q99581 1-238); conditions: protein: recombinant; tags: N-terminal GST; dsDNA, one strand shown
T1 sequence: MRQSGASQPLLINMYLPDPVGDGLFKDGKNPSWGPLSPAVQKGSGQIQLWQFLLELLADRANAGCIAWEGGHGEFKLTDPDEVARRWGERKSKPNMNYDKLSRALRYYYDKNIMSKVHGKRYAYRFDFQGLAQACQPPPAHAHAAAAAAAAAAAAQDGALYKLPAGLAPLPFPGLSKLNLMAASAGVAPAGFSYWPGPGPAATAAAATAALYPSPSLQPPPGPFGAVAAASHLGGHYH
Procedure, shortened: (§1)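 Human transcription factors were made in yeast as GST fusions, captured on glutathione beads and barcoded with DNA. With a tag-only sample included, the pool was incubated with 200 nmole of a random double-stranded 16-mer DNA library in Tris/NaCl/DTT/glycerol buffer at room temperature for 30 min, then crosslinked with 0.1% formaldehyde after washing, ligated by proximity, amplified and sequenced. For binding signal, each hexamer's read frequency for a factor is divided by its frequency for the tag-only sample.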

ETV5 = ETV5 (Homo sapiens, UniProt P41161 1-510); conditions: protein: recombinant; tags: N-terminal GST; dsDNA, one strand shown
Chain of ETV5 (P41161 whole entry): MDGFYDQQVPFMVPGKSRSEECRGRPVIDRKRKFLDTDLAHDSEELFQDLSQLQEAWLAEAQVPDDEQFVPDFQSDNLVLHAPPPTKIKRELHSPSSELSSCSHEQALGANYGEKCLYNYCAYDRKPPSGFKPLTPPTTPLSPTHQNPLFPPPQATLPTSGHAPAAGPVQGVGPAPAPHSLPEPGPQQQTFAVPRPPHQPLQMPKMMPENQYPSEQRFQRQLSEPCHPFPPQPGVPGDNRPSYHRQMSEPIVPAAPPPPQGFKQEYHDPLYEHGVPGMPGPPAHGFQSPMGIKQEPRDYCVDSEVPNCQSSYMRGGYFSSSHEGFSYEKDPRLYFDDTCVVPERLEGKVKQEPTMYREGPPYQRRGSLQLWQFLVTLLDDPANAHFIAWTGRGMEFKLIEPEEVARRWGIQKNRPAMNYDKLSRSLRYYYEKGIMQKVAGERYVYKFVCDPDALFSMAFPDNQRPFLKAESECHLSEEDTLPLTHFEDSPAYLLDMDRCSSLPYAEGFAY
Procedure, shortened: as §1

HSF1 = HSF1 (Homo sapiens, UniProt Q00613 1-529); conditions: protein: recombinant; tags: N-terminal GST; chain copies: 3; dsDNA, one strand shown
Chain of HSF1 (Q00613 whole entry): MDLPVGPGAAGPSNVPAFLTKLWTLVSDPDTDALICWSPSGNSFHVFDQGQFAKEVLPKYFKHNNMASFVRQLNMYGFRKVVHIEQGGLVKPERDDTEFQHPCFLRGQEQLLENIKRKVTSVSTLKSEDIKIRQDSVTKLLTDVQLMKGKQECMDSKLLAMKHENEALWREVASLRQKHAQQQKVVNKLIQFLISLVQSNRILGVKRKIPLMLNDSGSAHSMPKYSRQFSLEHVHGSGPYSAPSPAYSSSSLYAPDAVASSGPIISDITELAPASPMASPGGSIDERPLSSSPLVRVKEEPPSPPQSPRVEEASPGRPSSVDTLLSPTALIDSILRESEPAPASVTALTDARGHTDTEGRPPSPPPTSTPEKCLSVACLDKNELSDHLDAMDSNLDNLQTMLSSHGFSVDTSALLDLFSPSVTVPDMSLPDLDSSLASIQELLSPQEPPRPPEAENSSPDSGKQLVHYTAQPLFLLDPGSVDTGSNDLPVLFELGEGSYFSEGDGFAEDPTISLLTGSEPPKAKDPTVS
Procedure, shortened: as §1

SPIC = molecular target: T2, SPIC (Homo sapiens, UniProt Q8N5J4 1-248); conditions: protein: recombinant; tags: N-terminal GST; dsDNA, one strand shown
T2 sequence: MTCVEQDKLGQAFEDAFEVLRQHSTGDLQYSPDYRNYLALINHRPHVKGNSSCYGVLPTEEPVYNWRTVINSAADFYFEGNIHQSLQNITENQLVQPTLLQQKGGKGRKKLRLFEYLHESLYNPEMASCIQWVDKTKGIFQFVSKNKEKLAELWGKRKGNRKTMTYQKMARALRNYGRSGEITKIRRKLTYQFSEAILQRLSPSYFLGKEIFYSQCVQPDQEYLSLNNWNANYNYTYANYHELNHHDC
Procedure, shortened: as §1

ELF4 = ELF4 (Homo sapiens, UniProt Q99607 1-663); conditions: protein: recombinant; tags: N-terminal GST; dsDNA, one strand shown
Chain of ELF4 (Q99607 whole entry): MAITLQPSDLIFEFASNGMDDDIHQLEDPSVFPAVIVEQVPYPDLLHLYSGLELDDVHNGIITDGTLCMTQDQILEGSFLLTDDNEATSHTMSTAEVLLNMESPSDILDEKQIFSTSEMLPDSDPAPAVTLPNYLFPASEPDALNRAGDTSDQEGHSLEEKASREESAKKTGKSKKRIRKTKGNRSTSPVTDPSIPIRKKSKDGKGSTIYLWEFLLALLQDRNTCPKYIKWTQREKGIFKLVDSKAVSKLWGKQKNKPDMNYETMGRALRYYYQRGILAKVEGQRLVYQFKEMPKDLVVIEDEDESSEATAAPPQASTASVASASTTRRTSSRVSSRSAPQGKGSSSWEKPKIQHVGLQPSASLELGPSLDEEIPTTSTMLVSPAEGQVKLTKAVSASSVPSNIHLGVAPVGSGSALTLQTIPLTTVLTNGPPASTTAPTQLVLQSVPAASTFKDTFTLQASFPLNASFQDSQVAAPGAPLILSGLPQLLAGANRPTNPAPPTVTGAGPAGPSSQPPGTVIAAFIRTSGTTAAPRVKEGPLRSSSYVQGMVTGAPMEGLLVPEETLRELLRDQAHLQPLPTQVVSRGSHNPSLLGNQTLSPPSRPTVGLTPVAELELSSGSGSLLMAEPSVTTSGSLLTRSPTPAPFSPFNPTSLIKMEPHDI
Procedure, shortened: as §1

ELK4 = molecular target: T3, ELK4 (Homo sapiens, UniProt P28324-2 1-405); conditions: protein: recombinant; tags: N-terminal GST; dsDNA, one strand shown
T3 sequence: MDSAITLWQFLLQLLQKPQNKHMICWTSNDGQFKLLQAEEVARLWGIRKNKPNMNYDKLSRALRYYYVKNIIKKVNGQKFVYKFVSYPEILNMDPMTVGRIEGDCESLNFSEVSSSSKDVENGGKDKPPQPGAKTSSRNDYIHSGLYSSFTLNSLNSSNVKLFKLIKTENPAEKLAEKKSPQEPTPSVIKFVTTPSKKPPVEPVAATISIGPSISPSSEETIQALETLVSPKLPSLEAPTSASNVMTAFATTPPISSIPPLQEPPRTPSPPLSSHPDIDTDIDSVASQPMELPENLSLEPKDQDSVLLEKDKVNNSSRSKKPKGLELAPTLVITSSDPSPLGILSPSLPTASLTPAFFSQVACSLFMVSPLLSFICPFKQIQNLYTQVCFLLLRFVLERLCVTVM
Procedure, shortened: as §1

ETV2 = molecular target: T4, ETV2 (Homo sapiens, UniProt O00321 1-342); conditions: protein: recombinant; tags: N-terminal GST; dsDNA, one strand shown
T4 sequence: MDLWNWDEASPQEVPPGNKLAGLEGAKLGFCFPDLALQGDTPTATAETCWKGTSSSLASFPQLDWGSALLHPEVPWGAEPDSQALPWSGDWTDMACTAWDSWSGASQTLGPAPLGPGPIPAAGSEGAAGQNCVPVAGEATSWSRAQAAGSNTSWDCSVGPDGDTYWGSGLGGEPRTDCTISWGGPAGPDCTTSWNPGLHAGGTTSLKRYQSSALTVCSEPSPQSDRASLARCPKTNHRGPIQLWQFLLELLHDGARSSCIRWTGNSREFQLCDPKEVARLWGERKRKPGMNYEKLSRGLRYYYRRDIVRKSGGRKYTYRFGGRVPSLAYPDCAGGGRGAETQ
Procedure, shortened: as §1

ELF3 = molecular target: T5, ELF3 (Homo sapiens, UniProt P78545 1-371); conditions: protein: recombinant; tags: N-terminal GST; dsDNA, one strand shown
T5 sequence: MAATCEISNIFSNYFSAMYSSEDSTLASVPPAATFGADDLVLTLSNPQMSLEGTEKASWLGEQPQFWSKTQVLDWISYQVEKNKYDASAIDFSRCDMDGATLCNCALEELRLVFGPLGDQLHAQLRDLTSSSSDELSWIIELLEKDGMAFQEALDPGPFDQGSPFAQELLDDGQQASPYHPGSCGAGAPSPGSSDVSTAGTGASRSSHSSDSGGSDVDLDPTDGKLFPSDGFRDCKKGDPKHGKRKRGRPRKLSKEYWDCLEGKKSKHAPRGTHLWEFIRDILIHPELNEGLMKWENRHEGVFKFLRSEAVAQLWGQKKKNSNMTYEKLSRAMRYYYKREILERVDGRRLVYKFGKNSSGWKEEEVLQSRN
Procedure, shortened: as §1

CRX = CRX (Homo sapiens, UniProt O43186 1-299); conditions: protein: recombinant; tags: N-terminal GST; dsDNA, one strand shown
Chain of CRX (O43186 whole entry): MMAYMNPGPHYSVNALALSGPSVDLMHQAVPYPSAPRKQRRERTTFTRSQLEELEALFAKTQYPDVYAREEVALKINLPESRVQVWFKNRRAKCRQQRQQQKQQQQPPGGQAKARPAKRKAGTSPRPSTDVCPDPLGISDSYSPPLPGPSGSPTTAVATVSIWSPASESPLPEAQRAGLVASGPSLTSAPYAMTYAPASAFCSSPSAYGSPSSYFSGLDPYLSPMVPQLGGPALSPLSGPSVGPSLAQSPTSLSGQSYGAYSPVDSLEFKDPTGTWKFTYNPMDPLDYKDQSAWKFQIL
Procedure, shortened: as §1

ETV1 = ETV1 (Homo sapiens, UniProt P50549 1-477); conditions: protein: recombinant; tags: N-terminal GST; dsDNA, one strand shown
Chain of ETV1 (P50549 whole entry): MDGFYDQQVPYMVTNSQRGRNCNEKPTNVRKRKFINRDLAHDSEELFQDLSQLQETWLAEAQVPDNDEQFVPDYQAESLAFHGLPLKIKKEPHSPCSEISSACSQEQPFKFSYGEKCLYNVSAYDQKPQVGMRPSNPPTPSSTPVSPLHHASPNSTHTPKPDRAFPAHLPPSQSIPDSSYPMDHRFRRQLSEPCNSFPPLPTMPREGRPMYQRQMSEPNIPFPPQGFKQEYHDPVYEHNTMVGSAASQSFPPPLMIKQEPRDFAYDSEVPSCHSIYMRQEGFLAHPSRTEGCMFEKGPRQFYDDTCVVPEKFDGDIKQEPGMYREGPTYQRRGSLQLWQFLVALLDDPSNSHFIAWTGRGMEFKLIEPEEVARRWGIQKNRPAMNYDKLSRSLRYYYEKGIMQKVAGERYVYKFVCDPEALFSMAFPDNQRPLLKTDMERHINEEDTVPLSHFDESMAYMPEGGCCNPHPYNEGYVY
Procedure, shortened: as §1

ERF = molecular target: T6, ERF (Homo sapiens, UniProt P50548 1-548); conditions: protein: recombinant; tags: N-terminal GST; dsDNA, one strand shown
T6 sequence: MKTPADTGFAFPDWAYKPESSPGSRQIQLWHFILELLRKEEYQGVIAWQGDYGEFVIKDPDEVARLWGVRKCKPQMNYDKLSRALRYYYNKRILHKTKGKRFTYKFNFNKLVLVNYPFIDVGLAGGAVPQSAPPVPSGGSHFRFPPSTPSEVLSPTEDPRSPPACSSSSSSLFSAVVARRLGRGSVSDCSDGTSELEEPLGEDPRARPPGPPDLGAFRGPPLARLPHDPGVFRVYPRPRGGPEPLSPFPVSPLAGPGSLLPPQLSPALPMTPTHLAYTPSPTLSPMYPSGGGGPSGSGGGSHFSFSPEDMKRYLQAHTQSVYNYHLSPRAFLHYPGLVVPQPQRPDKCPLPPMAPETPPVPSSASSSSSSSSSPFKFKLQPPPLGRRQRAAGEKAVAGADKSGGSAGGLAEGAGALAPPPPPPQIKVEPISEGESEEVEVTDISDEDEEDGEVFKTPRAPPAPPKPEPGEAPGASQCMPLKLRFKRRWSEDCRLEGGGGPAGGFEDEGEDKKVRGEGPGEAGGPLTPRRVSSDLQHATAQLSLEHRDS
Procedure, shortened: as §1

ETV3L = molecular target: T7, ETV3L (Homo sapiens, UniProt Q6ZN32 1-361); conditions: protein: recombinant; tags: N-terminal GST; dsDNA, one strand shown
T7 sequence: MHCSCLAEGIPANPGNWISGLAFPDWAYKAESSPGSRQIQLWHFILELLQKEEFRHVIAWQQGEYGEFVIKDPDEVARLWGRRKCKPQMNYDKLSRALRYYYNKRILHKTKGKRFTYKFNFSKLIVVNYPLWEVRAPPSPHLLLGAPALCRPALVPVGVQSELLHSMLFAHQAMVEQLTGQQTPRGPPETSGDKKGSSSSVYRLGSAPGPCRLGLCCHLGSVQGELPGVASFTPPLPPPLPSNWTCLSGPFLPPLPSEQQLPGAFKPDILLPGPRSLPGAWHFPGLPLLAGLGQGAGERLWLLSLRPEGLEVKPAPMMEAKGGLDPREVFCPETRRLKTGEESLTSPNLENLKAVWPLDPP
Procedure, shortened: as §1

ETS2 = molecular target: T8, ETS2 (Homo sapiens, UniProt P15036 1-469); conditions: protein: recombinant; tags: N-terminal GST; dsDNA, one strand shown
T8 sequence: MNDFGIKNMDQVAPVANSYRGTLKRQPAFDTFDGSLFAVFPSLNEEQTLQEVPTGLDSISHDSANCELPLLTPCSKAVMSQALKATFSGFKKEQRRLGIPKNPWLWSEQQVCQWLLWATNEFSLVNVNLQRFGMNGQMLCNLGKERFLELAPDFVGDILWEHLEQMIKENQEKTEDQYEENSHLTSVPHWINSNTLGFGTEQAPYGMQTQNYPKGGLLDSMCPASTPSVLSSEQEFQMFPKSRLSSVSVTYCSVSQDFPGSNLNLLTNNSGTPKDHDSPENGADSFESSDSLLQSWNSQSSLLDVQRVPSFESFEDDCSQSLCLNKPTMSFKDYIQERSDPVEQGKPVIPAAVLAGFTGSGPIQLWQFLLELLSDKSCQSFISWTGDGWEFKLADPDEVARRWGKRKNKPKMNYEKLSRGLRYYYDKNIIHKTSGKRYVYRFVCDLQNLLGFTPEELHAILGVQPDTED
Procedure, shortened: as §1

SPDEF = molecular target: T9, SPDEF (Homo sapiens, UniProt O95238 1-335); conditions: protein: recombinant; tags: N-terminal GST; dsDNA, one strand shown
T9 sequence: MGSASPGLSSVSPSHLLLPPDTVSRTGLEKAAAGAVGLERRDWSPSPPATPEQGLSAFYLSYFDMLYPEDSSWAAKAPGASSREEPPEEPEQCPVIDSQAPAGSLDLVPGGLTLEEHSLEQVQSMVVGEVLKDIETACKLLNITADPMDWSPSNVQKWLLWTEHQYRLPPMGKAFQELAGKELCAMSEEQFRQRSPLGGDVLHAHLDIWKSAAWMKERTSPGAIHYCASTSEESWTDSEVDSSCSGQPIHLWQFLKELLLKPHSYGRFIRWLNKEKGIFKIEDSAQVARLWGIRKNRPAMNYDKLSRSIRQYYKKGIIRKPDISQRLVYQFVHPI
Procedure, shortened: as §1

ETV7 = molecular target: T10, ETV7 (Homo sapiens, UniProt Q9Y603 1-341); conditions: protein: recombinant; tags: N-terminal GST; dsDNA, one strand shown
T10 sequence: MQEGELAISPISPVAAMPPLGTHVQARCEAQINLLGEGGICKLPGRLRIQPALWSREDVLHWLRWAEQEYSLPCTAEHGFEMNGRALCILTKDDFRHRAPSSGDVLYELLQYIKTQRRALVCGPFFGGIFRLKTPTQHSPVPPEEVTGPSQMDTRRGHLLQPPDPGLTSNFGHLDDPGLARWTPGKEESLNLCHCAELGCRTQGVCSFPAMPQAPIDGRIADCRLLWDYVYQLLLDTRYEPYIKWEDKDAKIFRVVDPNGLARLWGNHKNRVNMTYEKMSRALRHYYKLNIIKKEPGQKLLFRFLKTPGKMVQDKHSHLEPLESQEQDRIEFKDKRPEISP
Procedure, shortened: as §1

ELF5 = molecular target: T11, ELF5 (Homo sapiens, UniProt Q9UKW6-2 1-255); conditions: protein: recombinant; tags: N-terminal GST; dsDNA, one strand shown
T11 sequence: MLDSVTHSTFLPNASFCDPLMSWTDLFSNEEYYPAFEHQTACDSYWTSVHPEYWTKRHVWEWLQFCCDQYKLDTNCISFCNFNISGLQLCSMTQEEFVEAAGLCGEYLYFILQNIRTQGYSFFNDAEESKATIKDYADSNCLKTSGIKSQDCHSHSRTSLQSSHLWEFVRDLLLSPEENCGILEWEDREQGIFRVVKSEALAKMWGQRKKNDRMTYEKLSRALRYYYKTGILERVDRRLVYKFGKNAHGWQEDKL
Procedure, shortened: as §1

ETV3 = molecular target: T12, ETV3 (Homo sapiens, UniProt P41162-2 1-143); conditions: protein: recombinant; tags: N-terminal GST; dsDNA, one strand shown
T12 sequence: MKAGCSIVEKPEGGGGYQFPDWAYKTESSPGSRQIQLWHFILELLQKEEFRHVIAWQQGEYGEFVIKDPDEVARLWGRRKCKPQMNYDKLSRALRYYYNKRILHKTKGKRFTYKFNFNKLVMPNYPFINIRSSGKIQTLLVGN
Procedure, shortened: as §1

ETV6 = ETV6 (Homo sapiens, UniProt P41212 1-452); conditions: protein: recombinant; tags: N-terminal GST; dsDNA, one strand shown
Chain of ETV6 (P41212 whole entry): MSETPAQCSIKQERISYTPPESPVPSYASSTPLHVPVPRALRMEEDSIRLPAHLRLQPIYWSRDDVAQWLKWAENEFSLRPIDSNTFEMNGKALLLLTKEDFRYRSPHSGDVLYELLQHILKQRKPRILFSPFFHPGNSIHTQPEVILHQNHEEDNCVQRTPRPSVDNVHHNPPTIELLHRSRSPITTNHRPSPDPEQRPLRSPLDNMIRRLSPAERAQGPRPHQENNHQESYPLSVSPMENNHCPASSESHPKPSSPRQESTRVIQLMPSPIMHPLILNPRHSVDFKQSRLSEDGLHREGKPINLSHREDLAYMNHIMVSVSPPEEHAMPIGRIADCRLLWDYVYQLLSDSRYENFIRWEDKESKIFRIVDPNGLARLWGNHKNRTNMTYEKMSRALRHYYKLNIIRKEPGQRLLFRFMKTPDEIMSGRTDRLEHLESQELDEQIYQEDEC
Procedure, shortened: as §1

Sequence: ATTTCA
- binding signal (FEV): 1.25 fold enrichment (6-mer frequency, TF over GST control)
- binding signal (ETV5): 1.27 fold enrichment (6-mer frequency, TF over GST control)
- binding signal (HSF1): 1.26 fold enrichment (6-mer frequency, TF over GST control)
- binding signal (SPIC): 1.18 fold enrichment (6-mer frequency, TF over GST control)
- binding signal (ELF4): 1.27 fold enrichment (6-mer frequency, TF over GST control)
- binding signal (ELK4): 1.27 fold enrichment (6-mer frequency, TF over GST control)
- binding signal (ETV2): 1.28 fold enrichment (6-mer frequency, TF over GST control)
- binding signal (ELF3): 1.16 fold enrichment (6-mer frequency, TF over GST control)
- binding signal (CRX): 1.22 fold enrichment (6-mer frequency, TF over GST control)
- binding signal (ETV1): 1.25 fold enrichment (6-mer frequency, TF over GST control)
- binding signal (ERF): 1.22 fold enrichment (6-mer frequency, TF over GST control)
- binding signal (ETV3L): 1.16 fold enrichment (6-mer frequency, TF over GST control)
- binding signal (ETS2): 1.22 fold enrichment (6-mer frequency, TF over GST control)
- binding signal (SPDEF): 1.28 fold enrichment (6-mer frequency, TF over GST control)
- binding signal (ETV7): 1.13 fold enrichment (6-mer frequency, TF over GST control)
- binding signal (ELF5): 1.25 fold enrichment (6-mer frequency, TF over GST control)
- binding signal (ETV3): 1.23 fold enrichment (6-mer frequency, TF over GST control)
- binding signal (ETV6): 1.27 fold enrichment (6-mer frequency, TF over GST control)

— PMC7862700, “An all-to-all approach to the identification of sequence-specific readers for epigenetic DNA modifications on cytosine”
